The panel holds about 83,000 compounds, 20% with a hit somewhere; the sample as a whole holds those more often.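 Activity criterion: percent growth below 10, measured after cells in 96-well plates were exposed to a single compound concentration for 48 hours.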 Unmarked numbers belong to inactive results. Active and inactive are the calls of the source.
Columns and labels:
Test in all cases: NCI-60 one-dose screen, 48 h (100 = growth as untreated, 0 = no growth, -100 = all killed)
Settings in all cases: 10 µM unless noted
NCI-H23 lung = test system: NCI-H23 lung
NCI-H226 lung = test system: NCI-H226 lung
NCI-H322M lung = test system: NCI-H322M lung
HOP-62 NSCLC = test system: HOP-62 NSCLC
NCI-H460 lung = test system: NCI-H460 lung
HOP-92 NSCLC = test system: HOP-92 NSCLC
NCI-H522 lung = test system: NCI-H522 lung
A549/ATCC NSCLC = test system: A549/ATCC NSCLC
786-0 renal = test system: 786-0 renal
COLO 205 colon = test system: COLO 205 colon
DU-145 prostate = test system: DU-145 prostate
K-562 leukemia = test system: K-562 leukemia
MALME-3M melanoma = test system: MALME-3M melanoma
MDA-MB-231 breast = test system: MDA-MB-231 breast
RXF 393 renal = test system: RXF 393 renal
SF-268 CNS = test system: SF-268 CNS
SF-295 CNS = test system: SF-295 CNS
SF-539 CNS = test system: SF-539 CNS
UACC-257 melanoma = test system: UACC-257 melanoma
M14 melanoma = test system: M14 melanoma

Row | Structure (SMILES) | growth (NCI-H23 lung) | growth (NCI-H226 lung) | growth (NCI-H322M lung) [%] | growth (HOP-62 NSCLC) | growth (NCI-H460 lung) | growth (HOP-92 NSCLC) | growth (NCI-H522 lung) | growth (A549/ATCC NSCLC) [%] | growth (786-0 renal) | growth (COLO 205 colon) | growth (DU-145 prostate) [%] | growth (K-562 leukemia) | growth (MALME-3M melanoma) | growth (MDA-MB-231 breast) | growth (RXF 393 renal) | growth (SF-268 CNS) | growth (SF-295 CNS) | growth (SF-539 CNS) | growth (UACC-257 melanoma) | growth (M14 melanoma)
1 | Cc1ccc(-c2cc(C(=O)N3N=C(c4ccc(N)cc4)CC3c3ccc(Cl)cc3)c3ccccc3n2)cc1 (stereo not given) | 49.4% | 72.1% | 48.3 | 33.9% | 12.9% | 41.2% | -2.26% (active) | 21.4 | 24.3% | 2.01% (active) | 18.6 | 7.72% (active) | 67% | 44.5% | -0.262% (active) | 38.9% | 21.4% | -2.29% (active) | 43.7% | -24% (active)
2 | COc1ccc(/C(C)=C(\c2ccc(Cl)cc2)c2ccc(OCCN3CCCC3)cc2)cc1 | 58.8% | 85% | 49.6 | 59.2% | 2.86% (active) | 56.4% | 69.9% | 25.5 | -31.6% (active) | -29.9% (active) | 62.6 | -1.6% (active) | 4.84% (active) | 25.5% | 32.6% | 51.8% | -7.32% (active) | 45.9% | -26.8% (active) | -13.7% (active)
3 | CN1CCN(Cc2ccc(NC(=O)c3cncc(C#Cc4cncc5[nH]ncc45)c3)cc2C(F)(F)F)CC1 | 7.77% (active) | -43.3% (active) | 13.7 | 7.14% (active) | 3.22% (active) | -22.9% (active) | 23.2% | 13.1 | 20.6% | 1.42% (active) | 20.2 | -5.05% (active) | -65.7% (active) | -88.2% (active) | -4.93% (active) | 2.23% (active) | 29% | -56.8% (active) | 6.82% (active) | -57.6% (active)
4 | CCOC(=O)c1c(C)nc2ccccc2c1/C=C/c1ccc(OC)cc1 | 46.3% | 61.8% | 95.8 | 71.8% | 78.1% | 44.5% | 53.5% | 57.6 | 77.8% | 83.6% | 93.1 | 42% | 87% | 74.6% | 91.3% | 78% | 58.8% | 85.3% | 74% | 70.5%
5 | CN1CCN(Cc2cc(NC(=O)c3cccc(C#Cc4cccc5[nH]nc(N)c45)c3)cc(C(F)(F)F)c2)CC1 | 41.3% | 24.6% | 35.9 | 42.4% | -20.9% (active) | -28.4% (active) | 20.9% | 27.9 | 24.9% | -35.3% (active) | 33.9 | -42.3% (active) | -54.7% (active) | -31% (active) | -9.77% (active) | 40.5% | 26.3% | -55.6% (active) | 57.8% | -53.1% (active)
6 | CCCCC(=O)Nc1ncc(Cc2ccccc2Cl)s1 | 69.4% | 63.4% | 86.8 | 42.7% | 51% | 51.3% | 19.9% | 40.9 | 50% | 37% | 67.2 | 24.8% | 52.1% | 53.3% | 31.3% | 69.6% | 45.7% | 39.2% | 55.3% | 21.8%
7 | CCN(CC)c1ccc(N2C(=O)/C(=C/c3cccs3)SC2=S)cc1 | 94.8% | 93.7% | 91.7 | 106% | 97.8% | 6.63% (active) | 82.9% | 92 | 95.6% | 101% | 100 | 94% | 84.2% | 91.3% | 98.3% | 92.1% | 99.6% | 94.3% | 80.6% | 95.4%
